Compound activity from PubChem.
An excerpt weighted towards active compounds, which were near 15% of everything screened.
Sm TGR block – S. mansoni TGR enzyme inhibition | Potency, µM (doses to about 114 µM), inactives show at the highest dose activity change, negative = inhibition, most hits filed as inhibitors | actives 3% (n = 360,000) | purified TGR, DTNB reduction, TNB absorbance 405 nm | Q962Y6 | AID 485364; also: potency is read from the fitted curve at half-maximal effect; % is scaled to controls: 0 for no effect and ±100 for the full control effect; nearly all actives have a fitted effect of over 60% in size
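TGR 20 nM + NADPH 100 uM (dispensed conc.), cpd preinc 15 min RT; start with NADPH (500 uM addition) then DTNB (15 mM addition). Kinetic TNB absorbance, 405 nm filter. Four-parameter Hill fit across titration.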
Pf growth 96h – inhibits malaria parasite growth, 96 h; actives 6.9% (n = 320,000); P. falciparum luciferase reporter growth, 96 h; Potency, µM (doses to about 28.7 µM), without a hit: at the top dose activity change, negative = inhibition, most hits filed as inhibitors; also: potency is read from the fitted curve at half-maximal effect; % is scaled to controls: 0 for no effect and ±100 for the full control effect
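Parasite growth measured via integrated firefly luciferase reporter in P. falciparum. Infected erythrocytes at 2% hematocrit, 0.05% parasitemia final were treated 96 hours at 37 C under 5% CO2, and luminescence was read.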
SARS PLpro yeast – SARS-CoV PLP inhibition in yeast; S. cerevisiae expressing SARS-CoV PLpro, growth rescue; Potency, µM (top dose mostly 32.9 µM), for the others: at the highest dose activity, positive = growth rescue, hits mostly activators; actives 0.19% (n = 330,000); AID 485353; calls by dose curve; also: potency is read from the fitted curve at half-maximal effect; 0% is about no effect; nearly all actives have a fitted effect of over 55% in size
HCV inhibitor – inhibitors of hepatitis C virus infection | Huh7.5.1 HCVcc-Cre infection, luciferase reporter, 44 h | Potency, µM (titrated, usually from 41.8 µM), without a hit: at the top dose activity change, negative = inhibition, hits mostly inhibitors | actives 3.4% (n = 340,000) | AID 651820; also: potency is read from the fitted curve at half-maximal effect; % is scaled to controls: 0 for no effect and ±100 for the full control effect
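Reporter virus HCVcc-Cre (~0.5 moi) infects cells exposed to compound; seeding density 1,000 cells/well with 4 h settling beforehand. Luminescence, 15 sec read, taken 44 h post-infection following a 15 min RT substrate incubation.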
Pf growth 48h – P. falciparum growth inhibition at 48 hours (one generation) | P. falciparum luciferase growth in erythrocytes, 48 h | AID 504832 | Potency, µM (titrated, usually from 28.7 µM), for the others: at the highest dose activity change, negative = inhibition, most hits filed as inhibitors | actives 5.9% (n = 310,000); also: potency is read from the fitted curve at half-maximal effect; % is scaled to controls: 0 for no effect and ±100 for the full control effect
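Luminescence readout; reporter = integrated firefly luciferase in P. falciparum. RBC culture at 2% hematocrit, 0.1% parasitemia final, 37 C/5% CO2; decreased signal taken as growth inhibition.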
HCMV inh – human cytomegalovirus inhibition. actives 4.5% (n = 410,000). HFF cells, HCMV-luciferase reporter, 72 h; stronger effect = lower value. activity change, negative = inhibition, % at 57.5 µM; in the data active = activity change below about -60%; inconclusive = no clear call, values can overlap the other calls; inactive = above about -39%; also: % is scaled to controls: 0 for no effect and ±100 for the full control effect
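Inhibition of viral replication was scored as loss of reporter luminescence in HFFs infected with HCMV-luciferase (MOI 1 PFU/cell) for 72 h; compounds tested at 2 doses, normalized to buffer and Salinomycin controls.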
Active calls of the source: *; u = inconclusive; x = no result given; [ ] = another dose, or the depositor's remark. Unless noted, calls follow the shape of the dose curve; as a rule, active = well fitted curve in the direction sought with a large enough effect; inconclusive = small, poorly fitted or top-dose-only effect, or another doubt; inactive = no such curve, though single readings can be large; an effect the other way counts as inactive or inconclusive.

SMILES	Sm TGR block	Pf growth 96h	SARS PLpro yeast	HCV inhibitor	Pf growth 48h	HCMV inh
COc1cc(S(=O)(=O)NCc2ccccn2)c(OC)cc1Cl	0.2%	9.28µM*	18.5%	3.4%	-22.9%	35.8
O=C(c1ccc(S(=O)(=O)N2CCc3ccccc3C2)cc1)N1CCCCC1	-11.0%	12.1%[5.75 µM]	-1.9%	u	u	-62.4*
CCOC(=O)c1[nH]c(=S)n(-c2ccccc2)c1C(=O)OCC	x	x	x	x	x	-0.8
O=C(NCc1ccco1)c1ccc(C(=O)NCc2ccco2)cc1	x	x	x	18.0%	x	-68.7*
Cc1ccc(C(C)C)c(OCC(=O)NN=C(CCl)CCl)c1	u	0.2%	0.6%	x	-26.7%	x
CCc1ccc2[nH]c(=O)c(CN(Cc3ccc(F)cc3)C(c3nnnn3CCN3CCOCC3)C(C)C)cc2c1 (configuration not stated)	-11.7%	75.0%	1.6%	23.3%	19.4%	x
CC(C)=CCc1c([C@@H]2CCc3ccc(O)cc3O2)cc2c(c1O)OC(C)(C)C=C2	x	x	x	14.1µM*	x	x
Cc1c(CCOC(=O)C23CC4CC(CC(C4)C2)C3)sc[n+]1Cc1ccccc1	-11.2%	45.9%	-15.7%	-4.9%	3.29µM*	-12.2
O=C(O)c1nccnc1C(=O)NCCc1c[nH]c2ccccc12	1.6%	11.4%	-2.2%	16.4%	1.1%	14.2
Cc1ccc(-n2ncc3c2CC(C)(C)CC3NC(=O)CCc2cccnc2)cc1 (configuration not stated)	0.0%	11.7µM*	-3.6%	u	-11.1%	x
CCCc1cc(-c2[nH]ncc2-c2ccc3c(c2)OCCCO3)c(O)cc1O	0.0%	13.1µM*	-1.4%	11.2µM*	u	39.2
CC1CCC2(CC1)NC(=O)N(CC(=O)Nc1cccc(S(=O)(=O)N3CCCC3)c1)C2=O (configuration not stated)	-9.4%	-25.7%	0.7%	u	u	u
O=c1c2ccccc2nc2c3ccccc3c(NCCN3CCOCC3)nn12	2.4%	10.4%[5.75 µM]	2.3%	x	-0.4%	-33.1
CCCCOc1ccc(C(=O)NCC2(N3CCN(C)CC3)CCCCC2)cc1	-9.5%	x	x	x	x	-35.0
CC(C)(C)c1ccc(C2(C)NC(=O)NC2=O)cc1 (configuration not stated)	2.3%	22.7%	-1.0%	-1.3%	2.9%	-34.4
O=C(O)/C=C\c1cn(-c2ccccc2)nc1-c1cc2ccccc2o1	38.1%	1.6%	-3.4%	17.0%	u	-29.1
Cc1cc([N+](=O)[O-])ccc1NC(=O)Nc1ccc(F)cc1F	-9.5%	1.3%	-0.2%	3.55µM*	u	u
CCc1nn2cc(C(=O)c3cc(Cl)ccc3O)cnc2c1-c1ccc(F)cc1	-15.2%	u	-91.8%	u	6.57µM*	-70.1*
COc1ccccc1N1CCN(CC(=O)Nc2ccc(CN3CCCCC3)cc2)CC1	1.4%	u	-1.4%	u	0.5%	-30.5
CCN(CC)CCN(Cc1cc2cc3c(cc2[nH]c1=O)OCO3)C(=S)NCCCOC	-5.5%	13.1µM*	3.1%	15.2%	-6.1%	52.6
O=C(CSc1n[nH]c(=O)[nH]c1=O)c1ccccc1	-0.6%	x	5.4%	10.0%	0.5%	-66.6*
COC(=O)c1ccc2c(=O)n(CCN3CCOCC3)c(SCC(=O)C(C)(C)C)nc2c1	21.2%	13.1µM*	1.6%	9.7%	u	-8.7
O=Cc1cccc(Oc2ccc([N+](=O)[O-])cc2[N+](=O)[O-])c1	44.7µM*	5.9%	-3.1%	6.8%	15.2%	u
COCc1ccc(CN2CCCC(C(=O)Nc3ccc(-c4cscn4)cc3)C2)o1 (configuration not stated)	u	30.0%	-0.3%	-11.5%	u	-8.2
NS(=O)(=O)c1ccc(N=Nc2c(=O)[nH]n3c(=O)c4c([nH]c23)CCCC4)cc1	10.9%	2.33µM*	0.1%	u	u	1.9
SMILES	Sm TGR block	Pf growth 96h	SARS PLpro yeast	HCV inhibitor	Pf growth 48h	HCMV inh
CN(Cc1ccccc1)C(=O)c1[nH]cnc1C(=O)Nc1ccccc1F	x	x	x	x	x	-5.8
CCN(CC)CCCN(C(=O)c1cccc(C)c1)c1nc(-c2ccc(OC)cc2)cs1	-5.6%	4.15µM*	-7.9%	4.1%	u	-94.7*
O=C(CSc1ncnc2ccccc12)Nc1cccc(S(=O)(=O)N2CCCC2)c1	5.8%	u	-0.7%	11.5%	0.0%	-7.9
COc1ccc(S(=O)(=O)NCCc2cn3nc(C)c(C)nc3n2)cc1C	44.7µM*	u	-1.8%	0.6%	-16.0%	32.3
Cc1cc(O)c(Sc2ncn[nH]2)cc1NS(=O)(=O)c1ccc(Cl)cc1	-25.0%	-3.1%	6.8%	15.8%	-8.1%	-1.9
CC1=CC(C)C(C[N+]2(C)CCCCC2)C(C)C1 (configuration not stated)	u	18.8%	0.9%	3.8%	u	36.0
CCOC(=O)C1CSCCS(=O)(=O)N1Cc1cccc(F)c1 (configuration not stated)	x	x	x	x	x	-7.7
CS(=O)(=O)Nc1ccc(C(=O)Nc2ccc(S(=O)(=O)Nc3nccs3)cc2)cc1	-20.5%	u	u	x	-6.2%	-14.5
Cc1oc2ncn(C)c(=O)c2c1C(=O)Nc1ccc(F)cc1	7.2%	x	x	x	x	-2.8
CN(C)CCC(=O)N1C/C(=C/c2ccccc2)C(=O)/C(=C\c2ccccc2)C1	x	x	x	u	x	-97.9*
Cc1cc(-c2ccc(S(=O)(=O)Nc3ccccc3F)s2)on1	1.4%	x	x	x	x	0.0
COc1ccccc1-c1sc2cc3c(cc2c1-c1ccc(OCCN2CCCCC2)cc1)OCO3	x	x	-35.3%	u	x	-32.7
CCN(CC)CCCN(Cc1cc2cc3c(cc2[nH]c1=O)OCO3)C(=S)NCCCOC	4.6%	u	-0.8%	-6.1%	38.1%	5.6
CCOC(=O)N1CCN(C(=O)C2CCCN(Cc3nc(-c4ccc(Cl)cc4)oc3C)C2)CC1 (configuration not stated)	0.3%	10.4µM*	-2.3%	1.41µM*	x	u
O=C(/C=C/c1ccc([N+](=O)[O-])s1)N1CCCCC1	20µM*	u	-6.7%	u	u	u
CC(C)c1ccc(OCCCN2CCC(C(O)(c3ccccc3)c3ccccc3)CC2)cc1	x	x	x	x	x	-98.5*
O=C(NC1CC1)c1cc2cc3ccccc3nc2s1	-18.9%	13.1µM*	15.0%	-9.4%	-21.4%	123.5
O=C(N/N=C/c1cccc2ccccc12)c1cccnc1	9.1%	11.6%	-2.4%	6.6%	x	15.4
